From PubChem BioAssay AID687016 (The Scripps Research Institute Molecular Screening Center, 2013)
Where “and” joins values, the source holds several entries; their conditions need not be identical. Equal values may be shown once. Screen size: about 370,000 compounds; about 2,800 (0.76%) were called active. The sample holds actives, similar compounds and a random draw of the others, so the mix is not that of the screen. No stated cut-off is given here; in the data, active means inhibition above about 21%; inactive means the rest.

Target: E3 ubiquitin-protein ligase UHRF1 (Homo sapiens) (UniProt Q96T88)
Sequence (Q96T88 whole entry, looked up, the tested form may be a part): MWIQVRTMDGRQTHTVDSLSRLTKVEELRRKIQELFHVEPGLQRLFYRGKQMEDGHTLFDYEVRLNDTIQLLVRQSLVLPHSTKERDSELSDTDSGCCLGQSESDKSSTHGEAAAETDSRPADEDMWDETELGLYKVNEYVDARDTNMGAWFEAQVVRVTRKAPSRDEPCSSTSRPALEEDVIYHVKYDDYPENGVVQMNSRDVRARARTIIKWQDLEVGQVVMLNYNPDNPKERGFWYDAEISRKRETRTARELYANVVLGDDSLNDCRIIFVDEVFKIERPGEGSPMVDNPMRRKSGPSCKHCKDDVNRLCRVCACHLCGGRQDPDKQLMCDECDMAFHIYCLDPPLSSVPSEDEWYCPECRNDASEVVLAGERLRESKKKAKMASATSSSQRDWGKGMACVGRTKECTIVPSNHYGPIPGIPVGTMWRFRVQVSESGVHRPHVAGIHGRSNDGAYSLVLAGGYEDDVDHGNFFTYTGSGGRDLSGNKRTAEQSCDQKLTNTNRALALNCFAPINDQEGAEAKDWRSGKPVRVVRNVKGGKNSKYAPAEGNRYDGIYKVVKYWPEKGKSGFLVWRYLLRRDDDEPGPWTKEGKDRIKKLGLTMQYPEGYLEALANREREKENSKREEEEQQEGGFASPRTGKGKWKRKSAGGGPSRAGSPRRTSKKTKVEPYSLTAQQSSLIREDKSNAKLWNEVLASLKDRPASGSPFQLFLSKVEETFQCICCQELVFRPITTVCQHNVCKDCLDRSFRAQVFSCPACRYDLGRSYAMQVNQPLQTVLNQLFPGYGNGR
Test: UHRF1 methylated DNA binding inhibitors, primary screen, counter-screen for MBD2 inhibitor project, biochemical, TR-FRET, human UHRF1, single concentration (AID 687016);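 further: UHRF1 SRA domain binding a hemimethylated CpG hairpin DNA probe; 0% = median of test compound wells and 100% = reference inhibitor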
Conditions: UHRF1 binding to methylated oligo, at 4.4 µM, active compounds read high

| Structure (SMILES) | inhibition |
| --- | --- |
| OCc1ccc(-c2ccccc2)c(-c2ccccc2)c1 | -1.66% (inactive) |
| CC(C)(C)N(CC#CCC(O)(c1ccccc1)C1CCCC1)CCO (stereo not drawn) | 24.7% (active) |
| COc1cc(C(=O)OC2CCOC2=O)c([N+](=O)[O-])cc1OC (stereo not drawn) | 22.8% (active) |
| Cc1noc(C)c1NC(=O)Nc1ccc2c(c1)C(=O)N([C@H](C)CO)C[C@H](C)[C@@H](CN(C)C(=O)Nc1ccccc1)O2 | 22.9% (active) |
| Cc1ccsc1-c1cc(C(=O)O)c2c(ccc3ccccc32)n1 | -2.73% (inactive) |
| COc1ccccc1NC(=O)C1CCCN1S(=O)(=O)c1ccc(Cl)cc1 (stereo not drawn) | -0.35% (inactive) |
| CC(C)(C)NC(=O)C(c1cccnc1)N(C(=O)c1cnco1)c1ccc(C(C)(C)C)cc1 (stereo not drawn) | -2.85% (inactive) |
| O=C(Nc1ccc(Br)cc1)OCCN1C(=O)CCC12CCC(c1ccccc1)CC2 (stereo not drawn) | -4.19% (inactive) |
| Cc1ccc(CN2CC(C(=O)N3CCN(S(=O)(=O)c4ccccc4)CC3)CC2=O)cc1 (stereo not drawn) | 9.15% (inactive) |
| Cc1cc(NS(=O)(=O)c2ccc(NC(=O)CSc3nnc(SCc4ccc(F)cc4)s3)cc2)nc(C)n1 | 3.58% (inactive) |
| Fc1ccc(Br)cc1/C=N/n1cnnc1 | -0.98% (inactive) |
| COc1cccc(NC(=O)c2cc(S(=O)(=O)N3CCc4ccccc43)cn2C)c1 | -1% (inactive) |
| Cc1ccc(-c2nc(C3CCCN(S(=O)(=O)c4ccc(Br)s4)C3)no2)cc1 (stereo not drawn) | 1.59% (inactive) |
| CCN(C(=O)COC(=O)c1cc(S(=O)(=O)N2CCc3ccccc32)ccc1OC)C1CCS(=O)(=O)C1 (stereo not drawn) | -0.66% (inactive) |
| CC(=O)Nc1ccccc1Sc1ccc2c3c(cccc13)C(=O)N(c1ccc(C)cc1)C2=O | 21.6% (active) |
| COc1ccc(N2C(=O)C(CC(=O)Nc3ccccc3)N(Cc3ccc(OC)c(OC)c3)C2=O)cc1 (stereo not drawn) | 1.08% (inactive) |
| O=C(CSc1nc2ccccc2nc1N1CCCCC1)N1CCN(S(=O)(=O)c2cccc([N+](=O)[O-])c2)CC1 | -2.11% (inactive) |
| CC(C)N1CCCCC(NC(=O)C(C)(C)C)C1=O (stereo not drawn) | -1.29% (inactive) |
| CCCn1c(NC(=O)C23CC4CC(CC(O)(C4)C2)C3)nc2ccccc21 | 21% (active) |
| CC(C)(C)C(=O)CN1C2=NCCN2c2ccccc21 | 0.42% (inactive) |
| CC(C)(C)C(=O)Nc1ccc(-c2cn3cccnc3n2)cc1 | -3.25% (inactive) |

| Structure (SMILES) | inhibition |
| --- | --- |
| COc1ccc(CCNC(=O)CCn2c(=O)c3ccccc3n(CC(=O)NCC3CCCO3)c2=O)cc1OC (stereo not drawn) | 2.05% (inactive) |
| CC(=O)N1CCc2cc(S(=O)(=O)NCCC(=O)N3CCCC3)ccc21 | 2.88% (inactive) |
| COc1ccc(-c2ccc(CN3C(CC(C)C)C(=O)N(Cc4cn(CC5CCCCC5)nn4)CCS3(=O)=O)cc2)cc1 (stereo not drawn) | 1.54% (inactive) |
| CC(CN1CCCCC1)c1ccccc1 (stereo not drawn) | -1.54% (inactive) |
| C=CCN1C(=O)[C@@H](CC(=O)NCCCCc2ccccc2)[C@]2(C(=O)OCC)CCCCC/C=C/12 | -1.86% (inactive) |
| FC(F)(F)c1cccc(Cn2ccc3ccc(-c4ccc5ccn(Cc6ccccc6)c5c4)cc32)c1 | 0.27% (inactive) |
| C[N+](C)(C)CCNC(=O)c1c[nH]c2ccccc12 | 21.1% (active) |
| CC(C)(COC(=O)Nc1ccccc1)COC(=O)Nc1ccccc1 | -1.28% (inactive) |
| COc1ccc(S(=O)(=O)N2CCc3ccccc32)cc1C(=O)Nc1cc(S(C)(=O)=O)ccc1Cl | 21.6% (active) |
| CCC[C@H]1C(=O)CC[C@@]23CCCN2C(=O)CCC[C@@H]13 | -3.81% (inactive) |
| COC(=O)c1ccc(CNC(=O)C2CCC(=O)N(Cc3cccc(F)c3)C2)cc1 (stereo not drawn) | 0.28% (inactive) |
| COC(=O)c1cccc(Cn2ccc3ccc(-c4ccc5ccn(C(=O)c6ccccc6C)c5c4)cc32)c1 | -1.17% (inactive) |
| CCCCNS(=O)(=O)c1ccc(S(=O)(=O)n2cnc3ccccc32)cc1 | 20.7% (active) |
| CCCC1=Nc2cc(C(=O)NCc3ccco3)ccc2Sc2ccccc21 | 0.66% (inactive) |
| Cc1ccc(S(=O)(=O)NCCSC(C)(C)C)cc1 | -0.21% (inactive) |
| CC(=O)c1cccc(-c2cnc3c(NC=O)cc(-c4ccc(N5CCN(C)CC5)cc4)cn23)c1 | -0.16% (inactive) |
| CCOC(=O)[C@@]12CCC3=C1N(CCC3)C(=O)[C@H](CC(=O)N1CCN(C(=O)c3ccco3)CC1)C2 | -1.01% (inactive) |
| COc1ccc(C2CC=C(C(=O)O)C(c3ccccc3F)N2S(=O)(=O)c2ccc(C)cc2)cc1OC (stereo not drawn) | -0.43% (inactive) |
| CCCCn1c(N)c(N(CC(C)C)C(=O)C2CSC3(C)CCC(=O)N23)c(=O)[nH]c1=O (stereo not drawn) | 28.1% (active) |
| COC(=O)C12C=C3CC(c4ccccc4)=C3C(=O)N1Cc1[nH]c3ccccc3c1C2 (stereo not drawn) | -0.85% (inactive) |
| Cc1ccc(S(=O)(=O)N(CC(=O)NN=C2CCN(C)CC2)c2ccc(F)cc2)cc1 | -0.56% (inactive) |

| Structure (SMILES) | inhibition |
| --- | --- |
| O=C(CC(n1cncn1)C(Cl)(Cl)Cl)c1ccc([N+](=O)[O-])cc1 (stereo not drawn) | 0.74% (inactive) |
| O=C(N/N=C/c1ccco1)c1ccc(C(=O)N/N=C/c2ccco2)o1 | 38.3% (active) |
| COC(=O)c1ccc2nc(-c3ccc(F)cc3)c(Cc3ccc(C)cc3)n2c1 | 22.9% (active) |
| COC(=O)c1cc(S(=O)(=O)N2CCN(C(=O)C3CCCO3)CC2)cn1C (stereo not drawn) | -1.8% (inactive) |
| COc1ccc(C2Nc3ccccc3C(=O)N2Cc2cccs2)cc1COc1c(C)cccc1C (stereo not drawn) | 1.56% (inactive) |
| Cc1cccc(C(=O)Nc2c(-c3ccc(F)cc3)nc3ncccn23)c1 | -2.59% (inactive) |
| C=CC1=C(C(=O)O)N2C(=O)[C@@H](NC(=O)/C(=N/OCC(=O)O)c3csc(N)n3)[C@H]2SC1 | 93.7% (active) |
| CN(CCOc1ccc(CC2SC(=O)NC2=O)cc1)c1ccccn1 (stereo not drawn) | 0.45% (inactive) and -0.75% (inactive) |
| O=C(C1CCN(S(=O)(=O)c2ccccc2)CC1)N1CCN(C2CCCCC2)CC1 | -0.54% (inactive) |
| O=S1(=O)c2c(NCc3ccco3)cccc2Oc2ccccc2CN1Cc1cn(Cc2cccc(C(F)(F)F)c2)nn1 | 3.97% (inactive) |
| COc1ccc(N2CCN(C(=O)CNC(=O)c3ccc(C(C)(C)C)cc3)CC2)cc1 | -2.46% (inactive) |
| O=S1(=O)c2ccc(N3CCN(Cc4ccccc4F)CC3)cc2Oc2ccccc2CN1Cc1cn(Cc2ccc(Cl)cc2)nn1 | 3.23% (inactive) |
| CCN(Cc1ccncc1)C(=O)CCc1ccccc1 | -1.14% (inactive) |
| CCCCN1C(=O)C(CC(=O)NCc2cccs2)CC(C(=O)N2CCCCCC2)=C1C (stereo not drawn) | -0.83% (inactive) |
| O=C(OCC#CCSc1nnc(-c2ccco2)o1)c1ccc(F)cc1 | -3.52% (inactive) |
| CCCCCCCCOC1OC(CO)C(O)C(O)C1NC(C)=O (stereo not drawn) | 0.97% (inactive) |
| Cc1cc(/C=N/n2cnnc2)c(C)n1-c1ccc2ncccc2c1 | 0.89% (inactive) |
| COCCCNC(=O)C[C@H]1C[C@@]2(C(=O)OC)C(=C[C@H](C(C)(C)C)O[C@@H]2C)N(Cc2ccc(Cl)cc2Cl)C1=O | -1% (inactive) |
| COc1cc(NC(=O)C2CCCN(S(=O)(=O)c3ccc(C(C)(C)C)cc3)C2)cc(OC)c1 (stereo not drawn) | 2.42% (inactive) |
| COc1ccc(C(=O)NNc2cc(C)nc(NNC(=O)c3ccc(OC)cc3)n2)cc1 | 20.7% (active) |
| CC(=O)C1=C(C)NC(=O)NC1c1ccc2c(c1)OCO2 (stereo not drawn) | 0.08% (inactive) |

| Structure (SMILES) | inhibition |
| --- | --- |
| CC[C@@]1(C(=O)OC)N[C@H](CN(C)C(C)=O)[C@@H]2C(=O)N(C)C(=O)[C@@H]21 | 4.65% (inactive) |
| CCn1c(=O)n2n(c1=O)[C@@]1(C=C3CCCC[C@H]32)N=C(NC(=O)c2ccccc2)N(Cc2ccccc2)[C@H]1Cc1ccccc1 | 1.35% (inactive) |
| CCN(CC)C(=O)CC[C@@H]1CC[C@]2(CCCN(S(=O)(=O)C3CCCCC3)C2)O1 | -0.55% (inactive) |
| CC(=O)Nc1c(-c2ccc(C)cc2)nc2ccc(Cl)cn12 | -0.52% (inactive) |
| CC(Cc1cccs1)NC(=O)c1cccc(Cl)c1 (stereo not drawn) | -1.41% (inactive) |
| CC(C)c1ccc(NC2CCCN(C(=O)c3ccncc3)C2)cc1 (stereo not drawn) | 1.9% (inactive) |
| COc1ccc(S[C@]2(C(=O)N(C)C)CC(=O)N(c3ccc(OC)cc3)[C@@H]2c2ccc(OC)cc2)cc1 | 2.01% (inactive) |
| C=CCN1C(=O)[C@H](CC(=O)N2CCN(C(=O)OCC)CC2)[C@@]2(C(=O)OCC)CCCC=C12 | -2.61% (inactive) |
| O=C(CCCCCN1C(=O)C2C3C=CC(C3)C2C1=O)Nc1ccccc1 (stereo not drawn) | -1.94% (inactive) |
| O=C1CC[C@@]23CCCN2C(=O)CCC[C@H]3[C@H]1Cc1ccccc1 | 0.21% (inactive) |
| CCOC(=O)C1(Cc2ccccc2)CCN(Cc2cn(C(C)=O)c3ccccc23)CC1 | -2.91% (inactive) |
| COc1ccc(Cn2c(=O)oc3ccccc32)cc1 | -0.71% (inactive) |
| FC(F)(F)c1cccc(NC(=S)OC2CCC23CCC(c2ccccc2)CC3)c1 (stereo not drawn) | -1.02% (inactive) |
| O=C(Nc1c(-c2ccccc2)nc2c(Br)cc(Br)cn12)c1ccco1 | 1.55% (inactive) |
| C[C@@H]1CN([C@H](C)CO)S(=O)(=O)c2ccc(C#CC3CCCCC3)cc2O[C@H]1CN(C)C(=O)Cc1ccncc1 | 23.8% (active) |
| O=C(O)c1cc(S(=O)(=O)NC2CCCc3ccccc32)ccc1O (stereo not drawn) | 26.4% (active) |
| CC(OC(=O)/C=C/c1ccccc1)C(=O)Nc1ccc(C(N)=O)cc1 (stereo not drawn) | -0.02% (inactive) |
| Cc1c(CC(=O)N2CCN(C(=O)C3COc4ccccc4O3)CC2)c(=O)oc2c(O)c(O)ccc12 (stereo not drawn) | 28.8% (active) |
| CCOc1ccc(N(CC(=O)NCCc2ccc(F)cc2)S(=O)(=O)c2ccccc2)cc1 | 16.8% (inactive) |
| COC(=O)CC1CCc2cc(C)cc(C(CC(C)C)NC(=O)[C@H](CC(C)C)NC(=O)OCc3ccccc3)c2O1 (stereo partly drawn) | 4.14% (inactive) |
